Results filed as inconclusive are left out. The source made the active and inactive calls. Unless noted, calls come from the whole dose curve; as a rule, active = well fitted curve in the direction sought with a large enough effect in the repeat runs; inconclusive = weak or mixed curves; inactive = no such curve, though single readings can be large; an effect the other way counts as inactive or inconclusive.
Legend:
[1] = qHTS assay to identify small molecule agonists of the vitamin D receptor (VDR) signaling pathway - cell viability counter screen (AID 743224); note: series mostly up to about 63 µM; nearly all actives have a fitted effect of over 50% in size
How it was run: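 Luminescence from CellTiter-Glo, read after 30 min at room temperature, reports viability of VDR-bla cells treated with compounds for 16 h at 37C in the wells used for the beta-lactamase FRET read.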

[2] = qHTS assay to identify small molecule antagonists of the vitamin D receptor (VDR) signaling pathway - cell viability counter screen (AID 743225); note: nearly all actives have a fitted effect of over 50% in size
How it was run: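 Same-well multiplex: following 16 h treatment of HEK 293T cells carrying a UAS-driven beta-lactamase reporter with compound and agonist (3 nM final), and a 2 h FRET substrate step, CellTiter-Glo was added and luminescence read after 30 min.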

[3] = qHTS assay to identify small molecule agonists of the NFkB signaling pathway - cell viability counter screen (AID 1159515; calls by dose curve; note: series mostly up to about 61 µM; nearly all actives have a fitted effect of over 55% in size)
How it was run: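 Luminescence from CellTiter-Glo (30 min, room temperature) gives viability, measured in the same wells as the beta-lactamase reporter read. Cells were NFkB-bla ME-180, 2,000 per well, treated 5 hr with compounds.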

[4] = qHTS assay to identify small molecule agonists of the endoplasmic reticulum stress response signaling pathway (AID 1159516; active = well fitted activation curve with a large enough effect in the signal ratio in the repeat runs, not every such curve was filed as active; the % refers to the signal ratio)
How it was run: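 Read-out is beta-lactamase cleavage of a FRET substrate (405 nm excitation; 460 and 530 nm emissions) in ESRE-bla HeLa cells after a 5 hr compound exposure at 37 C. Substrate incubation ran 2 hr at room temperature.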

[5] = qHTS assay to identify small molecule agonists of the endoplasmic reticulum stress response signaling pathway - cell viability counter screen (AID 1159517; calls by dose curve;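 note: HeLa cells carrying an ER stress response element beta-lactamase reporter; series mostly up to about 61 µM; nearly all actives have a fitted effect of over 50% in size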)
How it was run: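 Luminescence readout: CellTiter-Glo, 30 min RT, same wells as the ESRE-bla reporter read. HeLa ESRE-bla, 1,500 cells/well, o/n 37 C; cpd 5 hr 37 C/5% CO2.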

[6] = qHTS assay to identify small molecule antagonists of the retinoid-related orphan receptor gamma (ROR-gamma) signaling pathway - cell viability counter screen (AID 1159520); note: nearly all actives have a fitted effect of over 50% in size
How it was run: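 Tet-on ROR gamma CHO cells (1,000/well) were plated 4 hr, given compounds in DMSO for 2 hr at 37 C, then induced with 1 uM final doxycycline for 16 hr. Viability was read as ATP by CellTiter-Glo luminescence after 30 min.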

[7] = biological target: Nuclear receptor ROR-gamma (Homo sapiens) (UniProt P51449); assay: qHTS assay to identify small molecule antagonists of the retinoid-related orphan receptor gamma (ROR-gamma) signaling pathway (AID 1159521)
How it was run: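 Inducible-expression reporter assay: doxycycline (1 uM final) switched on RORγ in CHO cells bearing a ROR response element-luciferase construct, with test compounds present from 2 h beforehand. Decreased luminescence after 16 h defined antagonist activity.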

[8] = qHTS assay to identify small molecule agonists of the AP-1 signaling pathway - cell viability counter screen (AID 1159525; calls by dose curve; note: nearly all actives have a fitted effect of over 55% in size)
How it was run: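 ME-180 AP-1-bla, 2500 cells/well, Opti-MEM + 0.5% dialyzed FBS; overnight 37 °C; cpd 15-pt titration, 5 h 37 °C; CellTiter-Glo 30 min RT; luminescence read; normalised to TOAB and DMSO controls.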

[9] = qHTS assay to identify small molecule agonists of the AP-1 signaling pathway (AID 1159526; calls by dose curve)
[10] = biological target: Retinoic acid receptor RXR-alpha (Homo sapiens) (UniProt P19793); assay: qHTS assay to identify small molecule agonists of the RXR signaling pathway (AID 1159527; calls by dose curve; note: nearly all actives have a fitted effect of over 35% in size)
How it was run: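 Compounds in DMSO were added to RXR-alpha-UAS-bla HEK 293T cells kept in 2% charcoal-stripped serum, and incubated 16 hr at 37 C with 5% CO2. Reporter signal came from a 2 hr B/G FRET substrate step.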

[11] = qHTS assay to identify small molecule agonists of the RXR signaling pathway - cell viability counter screen (AID 1159529)
How it was run: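 Counter screen: CellTiter-Glo luminescence. Cells: RXR-alpha-UAS-bla HEK 293T. Medium: 2% charcoal-stripped FBS. Treatment: 16 h, 37 C. Reagent incubation: 30 min, RT.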

[12] = qHTS assay to identify small molecule antagonists of the retinoid acid receptor (RAR) signaling pathway - cell viability counter screen (AID 1159551); note: nearly all actives have a fitted effect of over 35% in size
How it was run: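 Luminescent ATP quantitation (CellTiter-Glo) gave cell viability in C3RL4 cells exposed to test chemicals for 6 h at 37 C alongside 1 uM final retinol.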

[13] = qHTS assay to identify small molecule agonists of the retinoic acid receptor (RAR) signaling pathway (AID 1159553)
How it was run: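 Luminescence from a RARE-driven luciferase reporter in C3RL4 cells served as the read-out, measured after 30 min with detection reagent at room temperature. Compounds in DMSO were applied for 6 hr at 37 C following overnight seeding.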

[14] = qHTS assay to identify small molecule antagonists of the retinoic acid receptor (RAR) signaling pathway (AID 1159552; note: nearly all actives have a fitted effect of over 50% in size)
How it was run: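 Antagonism of retinol-induced RARE reporter activity was measured in C3RL4 cells. Exposure to compounds and 1 uM final retinol lasted 6 hr at 37 C, with luminescence as endpoint.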

[15] = qHTS assay to identify small molecule antagonists of the estrogen related receptor (ERR) signaling pathway - cell viability counter screen (AID 1224818);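 note: series mostly up to about 46 µM; viability measured after 17.5 h of compound exposure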
How it was run: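 Multiplexed counter screen to separate cytotoxic compounds from true ERR modulators. ERR cells received DMSO-dissolved compounds after a 6 h pre-incubation, were exposed 17.5 h at 37 C, then assayed with CellTiter-Fluor fluorescence.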

[16] = qHTS assay to identify small molecule antagonists of the estrogen related receptor (ERR) signaling pathway (AID 1224819)
How it was run: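 Seed ERR cells 2,000/well; rest 6 h at 37 C/5% CO2; pin compounds in DMSO; incubate 18 h at 37 C; add One-Glo; wait 30 min at room temperature; measure luminescence.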

[17] = qHTS assay to identify small molecule agonists of the estrogen related receptor (ERR) signaling pathway (AID 1224820)
How it was run: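 Quantitative HTS of the LOPAC library used NTP ERR reporter cells treated 18 h at 37 C. Signal is luminescence after One-Glo addition and a 30 min room-temperature incubation.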

[18] = tested on: estrogen-related receptor alpha (ERRalpha) with PGC-1alpha coactivator, human; assay: qHTS assay to identify small molecule antagonists of the estrogen related receptor signaling pathway with the pleiotropic PPARgamma coactivator (PGC) (AID 1224821; calls by dose curve)
How it was run: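 Quantitative HTS for antagonism: PGC/ERR cells received compounds after 6 h attachment and were incubated 18 h at 37 C, with luminescence (One-Glo) as the endpoint.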

[19] = qHTS assay to identify small molecule antagonists of the estrogen related receptor signaling pathway with the pleiotropic PPARgamma coactivator (PGC) cell viability counter screen (AID 1224822;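 note: series mostly up to about 46 µM; viability read after 17.5 h compound exposure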)
How it was run: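 Cells: PGC/ERR, 2,000/well, 1536-well format. Pre-incubation 6 h, 37 C/5% CO2. Compound exposure 17.5 h, 37 C. Detection: CellTiter-Fluor, 30 min, fluorescence.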

[20] = qHTS assay to identify small molecule agonists of the estrogen related receptor signaling pathway with the pleiotropic PPARgamma coactivator (PGC) (AID 1224823)
How it was run: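 Cell-based luciferase assay in the NTP-supplied PGC/ERR line, 2,000 cells/well; 18 h compound exposure at 37 C, luminescence after One-Glo.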

Measured: Potency

Chain of Retinoic acid receptor RXR-alpha (Homo sapiens) (P19793 whole entry, looked up): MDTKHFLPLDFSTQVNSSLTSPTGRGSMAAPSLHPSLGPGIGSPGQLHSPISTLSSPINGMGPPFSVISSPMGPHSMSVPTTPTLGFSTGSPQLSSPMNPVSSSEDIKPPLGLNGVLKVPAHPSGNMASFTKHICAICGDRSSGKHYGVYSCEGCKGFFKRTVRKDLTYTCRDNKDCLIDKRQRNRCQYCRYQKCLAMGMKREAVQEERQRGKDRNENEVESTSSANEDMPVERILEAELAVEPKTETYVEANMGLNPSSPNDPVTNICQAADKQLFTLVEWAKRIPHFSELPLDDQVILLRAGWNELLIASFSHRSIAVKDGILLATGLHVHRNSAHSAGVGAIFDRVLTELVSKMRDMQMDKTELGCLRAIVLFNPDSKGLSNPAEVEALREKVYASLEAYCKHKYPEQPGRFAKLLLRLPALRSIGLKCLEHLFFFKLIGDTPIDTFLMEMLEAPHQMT

CC(Oc1cc(Cl)c(Cl)cc1Cl)C(=O)O (stereo not drawn)
not listed: [13] | [14] | [15] | [16] | [17] | [18] | [19] | [20]
inactive: all other assays above

CC(CC(C(N)=O)(c1ccccc1)c1ccccc1)N(C)C (stereo not drawn)
inactive: [1] | [3] | [4] | [5] | [6] | [7] | [8] | [9] | [10] | [11]

CCC[N+](CCC)(CCC)CCC
not listed: [1] | [14] | [15] | [16] | [17] | [18] | [19] | [20]
inactive: all other assays above

CCCCCCCCP(=O)(O)O
not listed: [15] | [16] | [17] | [18] | [19] | [20]
inactive: all other assays above

CC(C)(C)NCC(O)c1ccccc1Cl (stereo not drawn)
not listed: [13] | [14]
inactive: all other assays above

C[N+](C)(C)CC1CO1 (stereo not drawn)
not listed: [1] | [15] | [16] | [17] | [18] | [19] | [20]
inactive: all other assays above

CN[C@@H](C)[C@H](O)c1ccccc1
not listed: [13] | [15] | [16] | [17] | [18] | [19] | [20]
inactive: all other assays above

C=CC(C)(CCC=C(C)C)OC(=O)c1ccccc1N (stereo not drawn)
not listed: [1] | [2] | [15] | [16] | [17] | [18] | [19] | [20]
inactive: all other assays above

Nc1cc(Cl)cc(C(=O)O)c1Cl
not listed: [15] | [16] | [17] | [18] | [19] | [20]
inactive: all other assays above

Source: PubChem BioAssay (Tox21)
